Compounds with a hit are over-represented: about 0.55% of the library has one in this group of screens.
ASM inhibitor: inhibitors of human secretory acid sphingomyelinase; P17405; placental ASM, HMU-PC fluorogenic substrate, 60 min; Potency, µM (series often up to 57.5 µM), most hits filed as inhibitors; 0.006% of 340,000 active
Target sequence (P17405 47-631 limits assumed): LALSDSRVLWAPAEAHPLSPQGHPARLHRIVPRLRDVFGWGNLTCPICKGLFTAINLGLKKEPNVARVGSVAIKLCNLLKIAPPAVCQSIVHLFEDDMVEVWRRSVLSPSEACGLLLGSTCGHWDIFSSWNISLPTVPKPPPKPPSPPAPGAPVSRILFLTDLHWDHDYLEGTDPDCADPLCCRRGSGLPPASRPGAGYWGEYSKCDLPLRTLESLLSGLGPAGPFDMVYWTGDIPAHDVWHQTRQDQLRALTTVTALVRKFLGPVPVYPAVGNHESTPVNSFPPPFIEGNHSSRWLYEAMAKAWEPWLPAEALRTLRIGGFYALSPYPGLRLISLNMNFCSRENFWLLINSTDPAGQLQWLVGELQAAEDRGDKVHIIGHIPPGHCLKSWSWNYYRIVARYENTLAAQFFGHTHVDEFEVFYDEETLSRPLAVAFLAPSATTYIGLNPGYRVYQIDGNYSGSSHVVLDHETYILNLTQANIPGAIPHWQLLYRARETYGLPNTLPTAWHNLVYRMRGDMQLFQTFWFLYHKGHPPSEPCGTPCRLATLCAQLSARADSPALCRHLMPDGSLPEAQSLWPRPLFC
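qHTS format. ASM enzyme prepared from human placenta hydrolyses the fluorogenic substrate HMU-PC0 (9 uM final) over 60 min at 37 °C after a 10 min compound preincubation.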
ERG-DNA inh: blocks human ERG Ets domain binding to DNA. 0.028% of 370,000 active. Potency, µM (titrated, usually from 76.9 µM), actives largely listed as inhibitors. fluorescence polarization, His-ERG Ets domain / labelled DNA; active means well fitted inhibition curve with a large enough effect in the polarisation, with a control signal flat; inconclusive means small, poorly fitted or top-dose-only effect, or effect the other way, or a change in a side signal; inactive means no such curve, though single readings can be large or run the other way; the % refers to the polarisation;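 further: polarization taken with two DNA probes labelled with fluorescein and Texas red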
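His-tagged ERG Ets domain (1 uM in the protein solution; 300mM KCl, 50mM Tris-HCl, 1mM EDTA, 1mM DTT, pH 7.5) received compound, then a probe mix of 5 nM fluorescein-DNA and 100nM Texas-615-DNA. Fluorescence polarization was read for both dyes.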
A-T KAP1 phos: potential ataxia-telangiectasia treatments restoring KAP-1 phosphorylation | F2112 A-T fibroblasts, KAP-1 phosphorylation AlphaLISA; neocarzinostatin DNA damage 30 min before lysis | Potency, µM (series often up to 57.5 µM), actives largely listed as activators | 0.19% of 320,000 active | AID 485349; further: nearly all actives have a fitted effect of over 45% in size
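ATM-like activity read as KAP-1 phosphorylation via AlphaLISA donor/acceptor antibody pairs after lysis and 6 hr at 25C. Cells were ATM-null patient fibroblasts (F2112, hTERT), dosed 60 min, then exposed to the DSB inducer NCS for 30 min.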
Tb PFK block: inhibitors of T. brucei phosphofructokinase. O15648. T. brucei PFK, ADP-Glo luminescence. Potency, µM (series often up to 57.5 µM), hits mostly inhibitors. 0.17% of 330,000 active; further: nearly all actives have a fitted effect of over 60% in size
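PFK 1.25 nM, F6P 0.5 mM, ATP 0.1 mM, 0.1 M TEA pH 8.0, 5 mM MgCl2, 0.01% Tween20, 0.1% BSA; 45 min RT. ADP-Glo readout. qHTS titration up to 57 uM; curves fitted, compounds curve-classed.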
KAT2A inh: blocks human GCN5L2 histone acetyltransferase; Potency, µM (titrated, usually from 58.9 µM), hits mostly inhibitors; GCN5L2 HAT assay, ThioGlo1 CoA-SH fluorescence; 0.21% of 390,000 active; Q92830
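Compounds, pin-transferred from DMSO stocks, meet 20nM GCN5L2 for 15 min before the reaction begins with H3(1-25) peptide (75uM) and acetyl-CoA (70uM). Thiol-reactive ThioGlo1 reports CoA release over 20 min at room temperature.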
p53 reactivation: restores transcriptional activity of mutant p53 | H1299 p53-A138V BP100-luciferase reporter, luminescence, 24 h | Potency, µM (top dose mostly 92.2 µM), usual class: activators | 0.063% of 320,000 active | AID 504706; further: nearly all actives have a fitted effect of over 45% in size
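p53-null H1299 cells stably carrying temperature-sensitive p53-A138V and a BP100-luciferase reporter were pinned with compounds (4-point, 1:5 series) and held 24 hrs at 37 deg C. Luminescence was read 10 min after detection reagent.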
Hits are given with their value; - = inactive; ? = inconclusive; . = no result given. Unless noted, the call rests on the fitted dose curve; in most records, active means well fitted curve in the direction sought with a large enough effect; inconclusive means small, poorly fitted or top-dose-only effect, or another doubt; inactive means no such curve, though single readings can be large; an effect the other way counts as inactive or inconclusive.

SMILES	ASM inhibitor	ERG-DNA inh	A-T KAP1 phos	Tb PFK block	KAT2A inh	p53 reactivation
O=C(O)c1cc(-c2ccc(/C=c3\sc4nc5ccc(Br)cc5n4c3=O)o2)ccc1Cl	.	.	-	0.85µM	-	.
Cc1nc(C(=O)NCCC(C)C)sc1C1(C)CC(c2ccccc2)=NO1 (stereo unspecified)	-	-	40µM	-	-	-
S=c1[nH]nc(COc2ccccc2)n1/N=C/c1ccccc1Cl	-	-	5µM	-	-	-
Cc1snc(SCC(=O)c2ccc([N+](=O)[O-])cc2)c1C#N	-	-	-	?	6.3µM	?
COc1ccc2cc([S+]([O-])Cc3ncc(C)c(OC)c3C)nc2c1	.	.	.	.	-	.
Cc1snc(SCC(=O)c2ccc(F)cc2)c1C#N	-	-	-	-	-	-
O=C1c2cc(CO)cc(O)c2C(=O)c2c(O[C@@H]3OC(CO)[C@@H](O)[C@@H](O)[C@@H]3O)cccc21 (stereo partly specified)	-	-	.	.	.	.
COc1ccccc1NC(=O)Cc1nnc(SCC(=O)Nc2ccc(F)cc2F)n1C	-	-	-	-	-	-
Cc1cc(Cl)ccc1OCCCC(N)=O	-	-	-	-	-	-
Oc1ccc(-c2cnc(-c3ccc(O)cc3)nc2)cc1	-	-	-	-	-	14µM
Cc1cc(NC(=O)c2cc(-c3ccccc3C)nc3ccccc23)no1	-	-	-	-	-	-
Cc1cc(Cl)ccc1OCCCC(=O)NO	-	-	-	13µM	-	-
O=C(Cn1nnc2c(cnn2-c2ccc(F)cc2)c1=O)Nc1ccccc1C(F)(F)F	-	-	-	-	13µM	-
c1ccc(-c2nnc(-c3ccccn3)nc2NC2CCCCC2)cc1	-	-	-	-	-	35µM
COc1cc(-c2noc(-c3ccc(NC4CCCCC4)c([N+](=O)[O-])c3)n2)cc(OC)c1OC	.	-	.	.	-	.
Cc1cc2nc3s/c(=C/c4ccc(-c5ccccc5C(=O)O)o4)c(=O)n3c2cc1C	-	-	-	-	-	-
COc1cccc(NC(=O)C(=O)NCCc2csc3nc(-c4ccccc4C)nn23)c1	.	-	.	.	-	.
O=C(CC1N=C2c3ccccc3N=C(SCC(=O)Nc3ccccc3F)N2C1=O)NCc1cccs1 (stereo unspecified)	.	-	.	.	-	.
CCOC(=O)N1CCN(C(=O)CCc2nc3sc4c(c3c(=O)[nH]2)CCCC4)CC1	-	-	10µM	-	-	-
CCn1c(CSc2ncn[nH]2)nc2cc(C(=O)O)ccc21	-	35µM	-	-	-	-
Cc1cc(NC(=O)c2cc(-c3ccc(C)s3)nc3ccccc23)no1	-	-	-	-	28µM	-
COc1ccc(C(=O)NCCn2cc(SCC(=O)Nc3ccc4c(c3)OCCO4)c3ccccc32)cc1OC	.	-	.	.	-	.
CC(C)c1onc(-c2c(Cl)cccc2Cl)c1COc1ccc(/C=C/c2cccc(C(=O)O)c2)c(Cl)c1	.	.	.	.	13µM	.
COc1ccc(-c2nc3n(c2C)Cc2ccccc2-3)cc1	-	-	22µM	-	-	?
Cn1c(SCC(=O)C(C)(C)C)nnc1-c1ccncc1	-	-	-	-	-	-
Cc1ccc(N(CC(=O)Nc2ccc(C)c(Cl)c2)S(=O)(=O)c2cccs2)cc1	.	-	.	.	-	.
COc1ccccc1NC(=O)CSc1nnc(CCC(=O)Nc2ccccc2F)n1C	-	-	-	-	35µM	-
O=c1cc(-c2ccccc2)nc2n1Cc1ccccc1-2	-	-	-	-	-	-
COc1ccccc1C(=O)Nc1c(C(=O)Nc2ccccc2F)oc2ccccc12	.	-	.	.	-	.
O=C(O)c1cc(O)c2c(c1)[C@@H]([C@H]1c3cc(C(=O)O)cc(O)c3C(=O)c3c(O[C@@H]4O[C@H](CO)[C@@H](O)[C@H](O)[C@H]4O)cccc31)c1cccc(OC3O[C@H](CO)[C@@H](O)[C@H](O)[C@H]3O)c1C2=O (stereo partly specified)	-	-	-	?	0.5µM	-

Source: PubChem BioAssay (National Center for Advancing Translational Sciences (NCATS))
